Assay outcomes: PubChem BioAssay, Broad Institute
Wnt act – Wnt/beta-catenin pathway activation; Wnt/beta-catenin reporter cell assay, activator, plate reader; activation, % at 9.35 µM; actives 1.2% (n = 300,000); in the data active = activation above about 30%, passing the limit was not always enough; inconclusive = no clear call, values can overlap the other calls
AF4-AF9 inh – inhibitors of human MLL-AF4/AF9 interaction; AID 651704; inhibition, % at 10 µM; AlphaScreen, biotin-AF4 peptide binding to FLAG-AF9; actives 0.47% (n = 350,000); P42568;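 active = every replicate reaching a set inhibition limit, whatever the replicate mean, cut at about 25% in these data; inconclusive = mean inhibition reaches that limit but some replicates miss it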
Target sequence (P42568 whole entry, looked up): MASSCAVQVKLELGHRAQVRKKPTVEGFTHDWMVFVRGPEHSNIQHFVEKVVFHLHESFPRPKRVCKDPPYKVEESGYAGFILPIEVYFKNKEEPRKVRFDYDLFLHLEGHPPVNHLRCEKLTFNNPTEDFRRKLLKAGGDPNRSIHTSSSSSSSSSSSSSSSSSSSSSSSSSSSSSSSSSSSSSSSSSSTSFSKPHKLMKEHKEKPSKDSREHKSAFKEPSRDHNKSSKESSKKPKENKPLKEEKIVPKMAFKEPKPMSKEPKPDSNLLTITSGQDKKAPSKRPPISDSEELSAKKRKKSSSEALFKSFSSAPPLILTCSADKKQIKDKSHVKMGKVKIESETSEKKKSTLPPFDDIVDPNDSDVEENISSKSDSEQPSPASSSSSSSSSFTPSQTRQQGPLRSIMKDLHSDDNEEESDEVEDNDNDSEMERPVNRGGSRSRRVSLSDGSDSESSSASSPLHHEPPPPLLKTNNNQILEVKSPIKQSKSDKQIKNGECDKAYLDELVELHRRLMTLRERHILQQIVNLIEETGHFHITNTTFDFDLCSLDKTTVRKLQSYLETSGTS
MITF TRPM1 HTS – increases MITF-driven TRPM1 promoter luciferase signal. activation, % at 12.5 µM. actives 0.75% (n = 300,000). AID 588334. SK-MEL-5 TRPM1-promoter luciferase, 24 h; % of positive control, neutral wells = 0;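 active = mean activation of at least 80% with every replicate also reaching 80%; inconclusive = mean reaches 80% but some replicate falls short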
esBAF inh – inhibitors of esBAF chromatin remodeling in mouse ES cells; Bmi1-luciferase knock-in reporter, 24 h; 100% = twice the neutral-well signal; reporter increase, % at 12.5 µM; actives 2% (n = 350,000); AID 602393; in the data active = activation above about 40%; inconclusive = no clear call, values can overlap the other calls;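 also: a rise in the Bmi1 reporter signal indicates esBAF inhibition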
Ecoli rRNA inh – inhibits bacterial ribosomal RNA function over humanized ribosomes; GFP signal change (wild-type ribosome), % (test concentration not listed); E. coli WT GFP vs humanized-ribosome RFP mutants, fluorescence, 24 h; active compounds read low; DMSO median 0, no signal -100; actives 1.6% (n = 350,000);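 active = significant combined selectivity score with lowered wild-type GFP, culture density cut under 30%, mutant RFP and density less affected; inactive = any of these conditions unmet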
Large screens that a line does not name were inactive. A selection: hits, their analogues and other compounds. The true share with any hit is near 3.7%.

O=C1CC[C@@H](O)CCN1CC[C@H](Sc1ccccc1)c1ccccc1	Ecoli rRNA inh -31
O=c1[nH]cnc2c1nnn2C1OC(CO)C(O)C1O (stereo not drawn)	esBAF inh 71 (no result: MITF TRPM1 HTS, Ecoli rRNA inh)
O=C(/C=C/c1cccc(F)c1)NC1CCN(Cc2ccccc2)CC1	none
O=C(Cn1cnc2c(nnn2Cc2ccccc2F)c1=O)OCc1ccccc1	none (no result: Wnt act, AF4-AF9 inh, Ecoli rRNA inh)
CCCC(=O)Nc1ccc(C(=O)Nc2cccc(OC)c2)cc1	none (no result: esBAF inh)
CC(=O)N/C(N)=N/c1nc(=O)c2ccccc2s1	none (no result: MITF TRPM1 HTS, esBAF inh)
COc1ccc(Nc2oc(COc3ccc(C)cc3)nc2C#N)cc1	none (no result: Wnt act, AF4-AF9 inh, MITF TRPM1 HTS, Ecoli rRNA inh)
CCOC(=O)N/C(N)=N/c1nc2ccccc2s1	Wnt act 56, esBAF inh 57 (no result: AF4-AF9 inh, MITF TRPM1 HTS, Ecoli rRNA inh)
Cc1ccc(-c2csc(NC(=O)CN3CCOCC3)n2)cc1	none
CC(C)=CCOc1ccc2ccc(=O)oc2c1	none
O=C(CSCC(=O)N1CCOCC1)Nc1nc(-c2ccc3c(c2)OCO3)cs1	esBAF inh 54 (no result: MITF TRPM1 HTS)
O=C(C[C@H]1CC[C@H]2[C@@H](COC[C@@H](O)CN2C(=O)c2cnccn2)O1)NCc1ccccc1	none (no result: Wnt act, MITF TRPM1 HTS)
C[C@H]1CCCCO[C@H](CN(C)C(=O)c2ccccc2)[C@@H](C)CN([C@@H](C)CO)C(=O)c2cc(NC(=O)c3ccccc3)ccc2O1	none (no result: Wnt act, MITF TRPM1 HTS, esBAF inh)
COc1ccc(/C(N)=N/OC(=O)c2ccc(Br)o2)cc1	esBAF inh 58
Cc1c2c(=O)n(-c3nc4ccccc4s3)nc-2cc(O)n1Cc1ccccc1	none (no result: Wnt act, AF4-AF9 inh, esBAF inh, Ecoli rRNA inh)
Cc1ccc(NC(=O)c2ccc([N+](=O)[O-])o2)cc1S(=O)(=O)N1CCOCC1	Ecoli rRNA inh -23 (no result: Wnt act, esBAF inh)
COc1cccc(S(=O)(=O)Nc2ccc3c(c2)OC[C@H](C)N(Cc2ccccc2F)C[C@@H](C)[C@H](OC)CN(C)C3=O)c1	none (no result: Wnt act, AF4-AF9 inh, MITF TRPM1 HTS)
Cc1nc(NC(=O)c2ccccc2)sc1Cc1ccc2c(c1)OCO2	esBAF inh 53 (no result: Wnt act)
COc1cccc(NC(=O)Nc2cc(C(=O)O)ccc2C)c1	none
O=C(c1cc2cc(F)ccc2[nH]1)N1CCN(Cc2ccc3c(c2)OCO3)CC1	Ecoli rRNA inh -40
C/C=C/c1cnc2c(c1)C(=O)N([C@H](C)CO)C[C@@H](C)[C@@H](CN(C)S(=O)(=O)c1ccc(F)cc1)O2	none (no result: Wnt act, MITF TRPM1 HTS)
Cc1c(C)c2ccc(OCC(=O)c3ccccc3)cc2oc1=O	MITF TRPM1 HTS 94, esBAF inh inconclusive
Cc1cnc(NC(=O)c2cccs2)s1	none
N#Cc1ccc(N2Cc3ccccc3C2=NC(=O)c2cccs2)cc1	none (no result: esBAF inh)
CC12CCC3C(C1)C(C(=O)O2)C(=O)OC3(C)C (stereo not drawn)	none (no result: MITF TRPM1 HTS, Ecoli rRNA inh)
Clc1ccc(C2CC(c3cccs3)n3ncnc3N2)cc1 (stereo not drawn)	Ecoli rRNA inh -41 (no result: AF4-AF9 inh, MITF TRPM1 HTS, esBAF inh)
Cc1cc2oc(=O)cc(CN(C)Cc3cccc(F)c3)c2cc1Cl	none
CO[C@H]1CN(C)C(=O)c2cc(NC(=O)C3CCC3)ccc2OC[C@H](C)N(Cc2ccccn2)C[C@H]1C	none (no result: Wnt act, MITF TRPM1 HTS)
Cc1ccc(CNC(=O)Nc2ccccc2)c(C)c1	MITF TRPM1 HTS 118, esBAF inh 71
C[C@@H]1CN([C@H](C)CO)C(=O)Cc2cc(N(C)C)ccc2O[C@H]1CN(C)Cc1ccc(-c2ccccc2)cc1	AF4-AF9 inh 36 (no result: Wnt act, MITF TRPM1 HTS)
CC(O)(c1cccc(F)c1)c1nc(-c2ccc(Cl)cc2)cs1 (stereo not drawn)	none (no result: MITF TRPM1 HTS)
O=C(/C=C/c1ccccc1)c1ccc2ccccc2c1	esBAF inh 68
Cc1ccc(Cc2c(-c3ccccc3)nc3c(C)cc(Br)cn23)cc1	none (no result: MITF TRPM1 HTS, esBAF inh)
CC1CCC2(CC1)NC(=O)N(NC(=O)c1cccs1)C2=O (stereo not drawn)	none
O=C(O)c1ccc(N/N=C/C=C/c2ccccc2[N+](=O)[O-])cc1	MITF TRPM1 HTS 112, esBAF inh 79
NC(=O)c1sc2nc(-c3ccccc3)ccc2c1N	esBAF inh 77
COc1cc2cnc(-c3ccsc3)cc2cc1OC	none
CN1CCN(c2ccc(NC(=O)c3sc4ccccc4c3Cl)cc2)CC1	Ecoli rRNA inh -25.0
O=c1c2c3c(sc2nc2n1CCCCC2)CCCCC3	esBAF inh 62 (no result: Wnt act, AF4-AF9 inh, Ecoli rRNA inh)
COc1ccc(-c2csc(C(C)(O)c3ccccc3)n2)cc1 (stereo not drawn)	esBAF inh 60 (no result: MITF TRPM1 HTS)
C[C@@H]1CN([C@H](C)CO)C(=O)c2cc(NC(=O)CCC(F)(F)F)ccc2O[C@H]1CN(C)Cc1ccc(C(F)(F)F)cc1	none (no result: Wnt act, MITF TRPM1 HTS)
CCOC(=O)c1c(N)sc(C(=O)Nc2ccccc2)c1C	none (no result: esBAF inh)
CSc1ccc(-c2nnn(Cc3ccc(C)cc3)n2)cc1	MITF TRPM1 HTS 94.3 (no result: Wnt act, AF4-AF9 inh, esBAF inh, Ecoli rRNA inh)
COc1ccc(NC(=O)Nc2ccc3c(c2)CC(=O)N([C@@H](C)CO)C[C@@H](C)[C@@H](CN(C)S(=O)(=O)c2ccc(C)cc2)O3)cc1	none (no result: Wnt act, MITF TRPM1 HTS, esBAF inh)
O=C(/C=C/C=C/c1ccccc1)c1ccco1	Wnt act 40
